# Measurements from PubChem BioAssay AID2174 (The Scripps Research Institute Molecular Screening Center, 2009).
# The whole screen tested about 320,000 compounds, of which about 500 (0.16%) were called active. The entries come from a sample that favours actives as a whole. Unmarked numbers belong to inactive results.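 Rule for the calls: active = inhibition above the mean of all tested compounds plus 3 SD, set per campaign (cut at about 14% in these data); inactive = the rest.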
# Biological target: Acyl-protein thioesterase 1 (Homo sapiens) (UniProt O75608)
# Assay: LYPLA1 inhibitors, primary screen, counter-screen for PME1 inhibitor project, biochemical, fluorescence polarization, FP-Rh probe ABPP (AID 2174);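 note: inhibitors block serine hydrolase probe labeling of LYPLA1 so polarization falls; 0% = enzyme with DMSO and 100% = wells lacking LYPLA1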
# Conditions: recombinant LYPLA1, FP-Rh probe fluorescence polarization; at 5.9 µM; hits give high values
# Sequence of Acyl-protein thioesterase 1 (Homo sapiens) (O75608 whole entry, looked up): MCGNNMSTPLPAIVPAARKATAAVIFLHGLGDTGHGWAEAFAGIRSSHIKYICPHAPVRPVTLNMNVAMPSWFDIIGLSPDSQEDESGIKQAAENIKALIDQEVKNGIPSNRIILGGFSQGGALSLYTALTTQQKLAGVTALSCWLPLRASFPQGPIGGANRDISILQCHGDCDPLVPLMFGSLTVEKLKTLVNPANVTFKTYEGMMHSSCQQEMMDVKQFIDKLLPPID
row,Structure (SMILES),inhibition
1,CC1(C)OC(=O)C(=CNC(CO)C(=O)O)C(=O)O1 (stereo not drawn),-1.91%
2,Cc1cccc(N2CCN(C(=O)CCS(=O)(=O)c3ccc4c(c3)NC(=O)C(C)S4)CC2)c1C (stereo not drawn),2.02%
3,Cc1[nH]c2ccc(C(=O)N3CCN(C)CC3)cc2c1C,2.14%
4,COc1cccc(NC(=S)NC(=O)c2c(Cl)c(C)nn2C)c1,-3.22%
5,O=C(COc1ccccc1Cl)Nc1ccc(C(=O)c2ccc(C(=O)O)cc2)cc1,0.16%
6,O=[N+]([O-])c1ccc(N(CCO)Cc2ccccc2)c([N+](=O)[O-])c1,-0.28%
7,COc1ccc(CNC(=O)C(=O)NCC2OCCN2C(=O)c2ccc(OC)cc2)cc1 (stereo not drawn),-3.36%
8,O=C(NC(Cc1ccc(O)cc1)C(=O)O)/C(=C/c1ccccc1)NC(=O)c1ccccc1 (stereo not drawn),-3.61%
9,CSc1c(SCc2ccccc2)cnn(Cc2ccccc2)c1=O,15% (active)
10,O=C(NC1CC1)C1=C[C@H](c2c[nH]c3ccccc23)C[C@H](OCc2ccc(CO)cc2)O1,0.98%
11,CC1Cn2c(nnc2-c2cccs2)S1 (stereo not drawn),-1.86%
12,CCOc1ncccc1C(=O)OCC(=O)c1c[nH]c2ccccc12,-4.27%
13,CCOc1ccc(C(=O)NC(=S)Nc2ccc(NC(=O)C(C)C)cc2)cc1[N+](=O)[O-],2.01%
14,O=c1[nH]n(-c2cccc(Cl)c2)c2ncccc12,29.8% (active)
15,CCc1[nH]nc(C(=O)N2CCCC(CO)(Cc3ccc(F)cc3F)C2)c1C (stereo not drawn),-0.39%
16,COc1ccc(C2C(C#N)=C(N)Oc3n[nH]c(C)c32)cc1CN1CCN(c2ccc(F)cc2)CC1 (stereo not drawn),-1.23%
17,Cc1ccccc1NC(=O)NC1(C(=O)N2CCCC2)CCCCC1,5.72%
18,COc1cnn(-c2ccc([N+](=O)[O-])cc2)c(=O)c1Cl,3.8%
19,O=C(CCn1c(SCC(=O)c2ccccc2)nc2ccccc2c1=O)NCc1ccc(F)cc1,33.2% (active)
20,CCN(CC)C(=O)CSc1ncnc2c1cnn2-c1ccccc1,-1.45%

row,Structure (SMILES),inhibition
1,CC1(C)CC(=O)C/C(=N\NC(=O)c2cccs2)C1,-2.89%
2,O=C1NC2(CCCCCC2)C(=O)N1CCS(=O)(=O)Oc1ccccc1,-0.42%
3,CCOc1ccc2ccccc2c1/C=N/NC(=O)c1c(C)cc(C)[nH]c1=O,-5.43%
4,Cc1ccccc1Nc1nc(N)nc(CSc2ccccc2)n1,-4.27%
5,Cc1cc2ccccn2c1C(=O)c1cccc(S(=O)(=O)N2CCOCC2)c1,-1.9%
6,O=C(/C=C/c1cccc(C(F)(F)F)c1)N1CCN(c2ccccn2)CC1,-2.76%
7,O=C(CSc1ncnc2c1nnn2Cc1ccc(F)cc1)NC1CCCC1,1.1%
8,Cc1ccc(N2CCN(/N=C/c3cccs3)CC2)cc1,2.05%
9,COCCOC(=O)c1sc(=S)n(CCOC)c1N,19.7% (active)
10,Cc1c(C(=O)NCCN2C(=O)S/C(=C\c3cccs3)C2=O)cccc1[N+](=O)[O-],-7.3%
11,O=C(CCCn1c(SCC(=O)c2ccccc2)nc2ccccc2c1=O)NCC1CCCO1 (stereo not drawn),2.13%
12,CCOC(=O)NN1C(=O)c2ccccc2NC1c1ccccc1O (stereo not drawn),2.15%
13,COc1cccc(CNS(=O)(=O)c2csc(C(N)=O)c2)c1,-2.15%
14,C=CCNC(=O)c1cc(-c2ccccc2O)on1,-0.65%
15,CCn1c(CC(=O)Nc2ccc(C)cc2)nnc1SCC(=O)Nc1nc(C)cs1,-2.24%
16,COc1ccc(C(C)NC(=O)C2CCCC2)cc1 (stereo not drawn),0.96%
17,COc1ccc(NS(=O)(=O)c2cccc(C(=O)NCCc3ccc(S(N)(=O)=O)cc3)c2)cc1,0.92%
18,Cc1c(Nc2nc3ccccc3nc2NS(=O)(=O)c2cccs2)c(=O)n(-c2ccccc2)n1C,-0.16%
19,COc1ccccc1C(=O)NC(CCSC)C(=O)N1CCN(C(C)=O)CC1 (stereo not drawn),-1.6%
20,O=C1CC(C(F)(F)C(F)(F)C(F)(F)C(F)(F)F)=Nc2ccccc2N1,0.46%

row,Structure (SMILES),inhibition
1,COc1ccccc1C(CNC(=O)c1cccc(S(=O)(=O)Nc2ccc(F)cc2)c1)N(C)C (stereo not drawn),-0.85%
2,O=S(=O)(NCCCN1CCOCC1)c1ccc(F)c(Cl)c1,2.43%
3,Cn1cc(/C=C/C(=O)N2CCCC(C(=O)c3ccc(C(F)(F)F)cc3)C2)cn1 (stereo not drawn),-3.26%
4,CCN1C(=O)/C(=c2\s/c(=C3\Sc4ccccc4N3C)c(=O)n2C)N(C)C1=S,-0.75%
5,CCOc1ccccc1N1CCN(C(=O)c2ccc3[nH]c(C)c(C)c3c2)CC1,14.2% (active)
6,O=C(NCCc1ccccc1)C(=O)NCC1OCCN1S(=O)(=O)c1cccs1 (stereo not drawn),2.86%
7,CCOC(=O)Cc1csc(NC(=O)CN(C)S(=O)(=O)c2ccc3c(c2)CCC(=O)N3)n1,-0.84%
8,COc1ccccc1N1CC(C(=O)NCCN2C(=O)S/C(=C\c3cccnc3)C2=O)CC1=O (stereo not drawn),-0.75%
9,Cc1cc(OCC(=O)N2CCN(c3ncccn3)CC2)ccc1Cl,-2.47%
10,Cn1nccc1C(=O)N1CCCC(C(=O)c2ccc(Oc3ccccc3)cc2)C1 (stereo not drawn),6.29%
11,CCCCCCCCCCCC(=O)O,1.07%
12,CCNC(=O)CC1C(=O)N(c2ccc(F)cc2)C(=O)N1Cc1cccs1 (stereo not drawn),1.31%
13,CCN(CC)S(=O)(=O)c1ccc(N2CCOCC2)c(NC(=O)c2ccc(=O)n(C)n2)c1,3.13%
14,COC(=O)C1=C(C(=O)OC)[C@@H]2N(C)c3ccccc3[C@@]23C[C@@H](C(=O)OC)N(C(C)=O)C3=N1,-0.85%
15,CC(C)CCNC(=O)CCNS(=O)(=O)c1ccc(Cl)cc1,-1.02%
16,CN1CCN(C(=O)N2c3ccccc3CCc3ccccc32)CC1,3.26%
17,CCN1C(=O)/C(=C2/Sc3ccccc3N2CCCS(=O)(=O)O)SC1=S,14.2% (active)
18,CC(Oc1ccc(F)cc1)C(=O)N1CCN(c2ncccn2)CC1 (stereo not drawn),-4.75%
